PubChem BioAssay (Tox21)
Values without a mark were called inactive. Activity calls are given as the source filed them. Calls follow the shape of the dose curve; as a rule, active = well fitted activation curve with a large enough effect in the signal ratio in the repeat runs (not every such curve was filed as active); inconclusive = weak or mixed curves, or effect the other way; inactive = no such curve, though single readings can be large or run the other way; the % refers to the signal ratio.

Target: Glucocorticoid receptor (Homo sapiens) (UniProt P04150)
Sequence (P04150 whole entry, looked up): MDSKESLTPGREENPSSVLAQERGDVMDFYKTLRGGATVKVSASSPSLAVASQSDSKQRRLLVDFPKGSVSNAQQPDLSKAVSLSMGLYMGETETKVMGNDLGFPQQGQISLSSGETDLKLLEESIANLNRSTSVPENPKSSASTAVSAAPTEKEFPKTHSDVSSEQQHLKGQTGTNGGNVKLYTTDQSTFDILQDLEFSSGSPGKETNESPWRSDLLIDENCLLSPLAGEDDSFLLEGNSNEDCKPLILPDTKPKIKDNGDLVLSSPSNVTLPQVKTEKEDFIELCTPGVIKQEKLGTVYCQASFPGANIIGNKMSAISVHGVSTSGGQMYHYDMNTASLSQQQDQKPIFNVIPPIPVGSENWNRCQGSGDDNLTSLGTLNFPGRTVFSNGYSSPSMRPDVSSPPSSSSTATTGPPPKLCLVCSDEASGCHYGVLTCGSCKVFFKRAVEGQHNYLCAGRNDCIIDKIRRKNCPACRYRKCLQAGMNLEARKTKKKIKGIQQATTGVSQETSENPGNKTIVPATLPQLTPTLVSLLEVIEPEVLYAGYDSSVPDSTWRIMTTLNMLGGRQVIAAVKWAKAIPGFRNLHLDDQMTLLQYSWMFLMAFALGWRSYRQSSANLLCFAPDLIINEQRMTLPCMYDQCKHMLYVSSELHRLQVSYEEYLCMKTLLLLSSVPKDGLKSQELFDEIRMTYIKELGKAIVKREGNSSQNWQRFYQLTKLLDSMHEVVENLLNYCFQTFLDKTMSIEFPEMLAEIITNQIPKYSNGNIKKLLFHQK
Assay: qHTS assay to identify small molecule agonists of the glucocorticoid receptor (GR) signaling pathway (AID 720691)
Details: GR-bla HeLa, beta-lactamase reporter ratio, 18 h; activation: at 62.4 µM (top of the series) unless noted
Text: U.S. Tox21 Program National Center for Advancing Translational Sciences [NCATS] NIH Chemical Genomics Center [NCGC] U.S. Environmental Protection Agency [EPA] National Institutes of Environmental Health Sciences [NIEHS] National Toxicology Program [NTP] U.S. Food and Drug Administration [FDA] Tox21 Assay Overview: The Glucocorticoid receptor (GR) is one of the members of the nuclear receptor family of ligand-dependent transcription factors. GR plays a critical role in carbohydrate, protein and lipid metabolisms and programmed cell death. CellSensor GR-bla HeLa cell line (Invitrogen) contains a beta-lactamase reporter gene under the control of the glucocorticoid response element stably integrated into HeLa cells, a cervical cancer cell line that expresses glucocorticoid receptor. The activation of the reporter gene under culture conditions can be detected by fluorescence intensity. This cell line has been used to screen the Tox21 10K compound library and to identify the compounds that activate the GR signaling.
Tox21 Assay Protocol Summary: The GR-bla HeLa cells were dispensed at 1500 cells/6 ul/well in 1536-well black wall/clear bottom plates using a Multidrop Combi (ThermoFisher Scientific, Waltham, MA) dispenser. After the assay plates were incubated at a 37 C/5% CO2 incubator for 4 hours, 23 nL of compounds dissolved in DMSO, positive controls or DMSO only was transferred to the assay plate by a pintool station (Kalypsys, San Diego, CA). The plates were incubated at 37 C for 18 hours. After 1 uL of LiveBLAzerTM B/G FRET substrate was added using a Flying Reagent Dispenser (Aurora Discovery, San Diego, CA), the plates were incubated at room temperature for 2 hours, and fluorescence intensity was measured by an Envision plate reader (PerkinElmer, Shelton, CT).
% is scaled to controls: 0 for no effect and ±100 for the full control effect; potency is read from the fitted curve at half-maximal effect.

SMILES	activation	Potency
COc1cc(Cl)c(OC)cc1N	-4.55%	–
CC(C)OC(=O)C(C)N(C(=O)c1ccccc1)c1ccc(F)c(Cl)c1 (stereo not given)	-7.14%	–
C[C@@H](c1ncncc1F)C(O)(Cn1cncn1)c1ccc(F)cc1F (stereo not given in full)	2.83%	–
C=C(C)C(=O)OCCO	1.24% [at 79.2 µM]	–
CCO[C@H](Cc1ccc(OCCc2ccc(OS(C)(=O)=O)cc2)cc1)C(=O)O	0.0258%	–
Nc1ccc(N)c2c1C(=O)c1ccccc1C2=O	-7.21%	–
CCCCCCCN	-1.08% [at 79.2 µM]	–
O=C1CCC(=O)O1	0.316% [at 79.2 µM]	–
O=C1CCCCCCCCCCCC(=O)OCCO1	0.652%	–
CCc1cc(C2=C(C(=O)O)N(c3ccccc3C(F)(F)F)S(=O)(=O)c3ccccc32)cc2c1OCO2	-7.85%	–
Cc1cccc(C)c1OCC(=O)N[C@@H](Cc1ccccc1)[C@@H](O)C[C@H](Cc1ccccc1)NC(=O)[C@H](C(C)C)N1CCCNC1=O	-10.8%	–
CC1OC(=O)C(C)OC1=O (stereo not given)	-1.96%	–
Nc1cccc([N+](=O)[O-])c1	-3.29%	–
CN1C[C@H]2c3ccccc3Oc3ccc(Cl)cc3[C@@H]2C1	-4.76%	–
N=c1ccn2c(n1)O[C@H]1[C@H](O)[C@@H](CO)O[C@H]12	–	inactive
CCCOC(C(=O)OC1CCN(C)CC1)(c1ccccc1)c1ccccc1	-5.53%	–
COc1cc(C(=O)OCCCN2CCCN(CCCOC(=O)c3cc(OC)c(OC)c(OC)c3)CC2)cc(OC)c1OC	-2.59%	–
O=[N+]([O-])c1ccc2[nH]ncc2c1	-4.69%	–
NC(=O)C(c1ccccc1)(c1ccccc1)[C@@H]1CCN(CCc2ccc3c(c2)CCO3)C1	-4.31%	–
O=C(Nc1ccc(S(=O)(=O)N2CCOCC2)cc1)c1cc(Cl)ccc1NS(=O)(=O)c1ccc(Cl)s1	-4.68%	–

SMILES	activation	Potency
CCC(C)O (stereo not given)	-0.285% [at 79.2 µM]	–
CC(C)C[C@H]1C(=O)N2CCC[C@H]2[C@]2(O)O[C@](NC(=O)[C@@H]3C=C4c5cccc6[nH]c(Br)c(c56)C[C@H]4N(C)C3)(C(C)C)C(=O)N12	–	inactive
NCC(=O)O	0.348%	–
OCc1cc(C(O)CNCCCCCCOCCCCc2ccccc2)ccc1O (stereo not given)	–	inactive
Cc1[nH]c(C)c(Cl)c(=O)c1Cl	-1.44%	–
CCCCCCCCO[C@@H]1O[C@H](CO)[C@@H](O)[C@H](O)[C@H]1O	-3.61%	–
COc1ccc(-c2nc3ccc(C4=NNC(=O)CC4C)cc3[nH]2)cc1 (stereo not given)	-3.41%	–
COc1cc2nc(N(C)CCCNC(=O)C3CCCO3)nc(N)c2cc1OC (stereo not given)	0.412% [at 29.2 µM]	–
CCCCCCCCCc1ccc(OCCOCCO)cc1	–	inactive
CCO[Si](CCCCl)(OCC)OCC	0.219%	–
O=C1c2ccccc2S(=O)(=O)N1CCCCN1CCN(c2ncccn2)CC1	-1.04%	–
S=C([S-])NCCNC(=S)[S-].[Mn+2]	-5.24%	–
CO[C@@H]1[C@H](OC(=O)/C=C/C=C/C=C/C=C/C(=O)O)CC[C@]2(CO2)[C@H]1[C@@]1(C)O[C@@H]1CC=C(C)C	–	inactive
O=C(NCCO[N+](=O)[O-])c1cccnc1	-2.01%	–
CCN(CC)CCNc1ccc(CNC=O)c2sc3ccc(OC)cc3c(=O)c12	–	49 µM [inconclusive] (active)
CCOc1ccc(O)cc1	-0.476%	–
Cc1oc(-c2ccccc2)nc1CCOc1cccc2c1ccn2CCC(=O)O	-7.68%	–
Cc1nn(C)c(Oc2ccccc2)c1/C=N/OCc1ccc(C(=O)OC(C)(C)C)cc1	7.32%	–
C[N+]1(C)CCC(OC(=O)C(O)(c2ccccc2)C2CCCC2)C1 (stereo not given)	–	inactive
CN1CCC(=C2c3ccccc3Sc3ccccc32)CC1	23%	–
